Reference: PubChem BioAssay AID743279 (National Center for Advancing Translational Sciences (NCATS), 2014)
About 17,000 (4.7%) of roughly 360,000 compounds were called active. Not shown: some 5% with an inconclusive outcome. No stated cut-off is given here; in the data, active means activity change below about -50%; inconclusive means mostly about -30% to -49%; inactive means weaker than that. Only a selection was taken, and actives are over-represented in it overall.

Test: qHTS for Inhibitors of Inflammasome Signaling: IL-1-beta AlphaLISA Primary Screen
Conditions: THP-1 LPS/ATP IL-1B secretion, 16 h; at 57.5 µM, hits give low values
Outline: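 THP-1 cells pretreated 1 hr with compounds (up to 57.5 uM final), then stimulated with LPS (250 ng/mL final) plus ATP (1.25 mM final); secreted IL-1B measured by AlphaLISA after 16 hr, decreased signal indicating inhibition.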
On the % scale 0 is the no-effect control and ±100 the full control effect.

Activity change, inactive:
CCOC(=O)c1ccc(NC(=O)c2nc[nH]c2C(=O)NCc2ccccc2)cc1 7.09%
COc1cc(NC(=O)C2CCN(c3cnccn3)CC2)cc(OC)c1 -9.18%
COc1ccc(OC)c(NC(=O)C2CCCN2S(=O)(=O)c2ccc3c(c2)CC(C)N3C(C)=O)c1 (configuration not stated) 11.5%
COc1ccc(N2C(=O)c3ccccc3NC2c2ccc(OC)c(CN3CCOCC3)c2)cc1 (configuration not stated) -2.56%
COc1ccc(-c2cc(-c3ccc(N)cc3)nc(N)c2C#N)cc1OC 0%
CN1CCN(CCC(=O)N/N=C/C=C2\N(C)c3ccccc3C2(C)C)CC1 10.2%
COc1ccc(-c2cc3ncccc3cn2)cc1 15.7%
COc1ccc(-c2cc(NC=O)c3ncc(-c4cccc(C(=O)N(C)C)c4)n3c2)c(OC)c1 47.4%
Cc1cc([N+](=O)[O-])ccc1NC1CCCC1 -6.41%
O=C(Cc1ccc([N+](=O)[O-])cc1)NCCc1ccc2c(c1)OCO2 0%
CCOC(=O)C1=C(CSc2nnnn2C)N(C)C(=O)NC1c1ccccc1 (configuration not stated) 25.6%
O=C(O)c1cccc2c1C(=O)N(C1CCCC1)C2 -1.11%
COc1ccc(CCNC(=O)C(Sc2ccccn2)c2ccccc2)cc1OC (configuration not stated) -6.65%
CNC(=O)c1csc(-c2ccccc2)n1 -4.77%
COc1cc2c(cc1CNC[C@H]1O[C@@H](n3cnc(C(N)=O)n3)[C@H](O)[C@@H]1O)OCO2 3.97%
Cc1oc2c(c1C(=O)N1CCOCC1)C(=O)c1ccccc1C2=O -0.813%
CCNC(=O)C1CCCN(C(=O)c2ccc(OC)cc2OC)CC1 (configuration not stated) 5.59%
O=C(c1c(F)cccc1Cl)N1CCN(c2ccccn2)CC1 -9.43%
CCCCN1CC(COc2ccccc2)Oc2cccc(F)c2S1(=O)=O (configuration not stated) -1.95%
Cc1cc(=O)c2ccc(NC(=O)c3ccccc3)cc2[nH]1 -15.4%
CCCCNC1(C#N)CCN(Cc2ccccc2)CC1 9.53%
CC1CCN(C(=O)CSc2nnc(-c3ccco3)n2N)CC1 3.36%
CCc1ccccc1NC(=O)[C@@H]1CCC(=O)N1C1OC(=O)c2c1ccc(OC)c2OC (some centres not stated) -9.95%
CC(C)=C1SC(N2CCN(c3ccc(C)c(Cl)c3)CC2)=NC1=O 25.2%
COc1ncnc2c1ncn2CCCNCCN1CCOCC1 44.5%
Cc1ccc(Sc2ccc(NC(=O)c3ccc(F)cc3)cc2C#N)cc1 10.9%
COc1ccc(NC(=O)C2Cc3c(-c4ccc5c(c4)OCO5)ccnc3O2)cn1 (configuration not stated) 22.6%
Cc1ccc(S(=O)(=O)N(CC(=O)NN=C2CCN(C)CC2)c2ccc(F)cc2)cc1 31%
O=C(Cn1ccc([N+](=O)[O-])n1)NCc1cccs1 5.04%
CN(C)C(CNC(=O)c1ccc(OCc2cn3ccccc3n2)cc1)c1ccco1 (configuration not stated) 3.62%
CC(C)CC(CO)N1CCN(C(=O)c2ccc(Cl)cc2Cl)CCC1=O (configuration not stated) 4.74%
CCc1nc2ccc(C(=O)N3CCC(O)(Cc4ccccc4)CC3)cn2c1N(C)C(=O)Cc1ccccc1 1.17%
CC(C)(C)OC(=O)CNC(=O)c1[nH]cnc1C(=O)N[C@@H](CCCCN)C(=O)OC(C)(C)C -12.6%
CC1C(=O)N(Cc2ccccc2)c2ccccc2N1C(=O)c1ccccc1 (configuration not stated) 0.175%
O=C1CCC/C(=N\NC(=O)NC2CCCCC2)C1 -10.6%
CC1CCCCC12NC(=O)N(CC(=O)Nc1ccc(S(=O)(=O)Nc3ncccn3)cc1)C2=O (configuration not stated) -5.14%
CCN(CC)C(=O)C1=C(C)N(Cc2ccc(OC)cc2)C(=O)C(CC(=O)NCCCCc2ccccc2)C1 (configuration not stated) -14.3%
CC1Cc2nc(SCC(=O)Nc3ccccc3F)n(C)c(=O)c2S1 (configuration not stated) 11.4%
Cc1onc(-c2c(F)cccc2Cl)c1C(=O)Nc1cccc(S(=O)(=O)N2CCCCC2)c1 -19.9%
CN1OC[C@@H]2CN(C(=O)c3cccnc3)[C@H](c3ccc(N4CCCCC4)cc3)C[C@@H]21 3.15%
CC(=O)Nc1ccc(CN2CCC(Oc3ccc(C(=O)N4CCCC4)cc3)CC2)cc1 20.8%
CCCCNC(=O)C[C@@H]1C[C@@]2(C(=O)OCC)CCC=C2N(Cc2cccc3ccccc23)C1=O -0.516%
Cc1ccc(C(=O)Nc2ccc(NC(=O)c3cccs3)cc2)c(C)c1 -12.6%
COc1ccc([C@H]2N[C@]3(CCCN(CC4CCCCC4)C3=O)[C@H]3C(=O)N(C)C(=O)[C@@H]23)cc1 -15%
Cc1ccc(-n2c(SCC(=O)N3c4ccccc4Sc4ccccc43)nnc2-c2ccncc2)cc1 -10.1%
O=C1NCC(Nc2ccccc2)C(=O)N1 (configuration not stated) 11.9%
CCNC(=O)C1(C)CCCN(C(=O)c2ccc3ccccc3n2)C1 (configuration not stated) -16.3%
OCCN1CCN(c2ncnc3c2ncn3[C@H]2CN(Cc3ccco3)C[C@@H](CO)O2)CC1 10%
CCOc1ccc(NC(=O)c2nc(SCC)ncc2Cl)cc1 -0.255%
Cc1ccc(CNC(=O)C(=O)c2cn(CC(=O)N3CCOCC3)c3ccccc23)cc1 -24.4%
CCOC(=O)C1(CCOC)CCN(Cc2ccc(C(=O)OC)cc2)CC1 4.83%
Cc1ccc(-c2noc(CSc3nnc(-c4cccs4)n3C)n2)cc1 34.2%
Cc1cc(C(=O)NC2CCCc3c2cnn3-c2cccc(C)c2C)c(C)o1 (configuration not stated) -7.02%
CO[C@@H]1CN(C)C(=O)c2cc(NC(=O)C3CC3)ccc2OC[C@H](C)N(C(=O)CN2CCOCC2)C[C@@H]1C 11%
C[C@@H]1CN([C@H](C)CO)C(=O)CCCn2cc(nn2)CO[C@H]1CN(C)S(C)(=O)=O -20.6%
CC(=O)c1cc(CN2CCC(C(=O)Nc3cccc(-c4cscn4)c3)CC2)cs1
CCC(=O)N1CCC(C)(C(=O)Nc2cc(OC)c(OC)c(OC)c2)C1 (configuration not stated) 33.3%
CC(C)NC(=O)c1ccccc1S(=O)c1ccccc1C#N (configuration not stated) -0.788%
O=C(Nc1ccc(Cl)cc1)Nc1nnc(/C=C/c2ccccc2)s1 11.5%
Cc1nc(-c2ccc(F)cc2)c(CC(=O)N2CCN(S(=O)(=O)c3ccc(F)cc3)CC2)s1 -7.47%
O=C(CNc1ccccc1N1CCCC1=O)Nc1cc(Cl)ccc1-n1cncn1 -19.4%
CN(C)CCOC1c2ccccc2-c2ccccc21 -24.9%
Cc1cccc(C)c1N1CCN(S(=O)(=O)N2CCOCC2)CC1 0%
COc1ccc(-c2cc(NC=O)c3ncc(-c4cc(OC)c(OC)c(OC)c4)n3c2)c(OC)c1 39.1%
COc1ccc2cc(C(=O)O)n(CC(=O)c3ccccc3)c2c1 0%
CCOC(=O)c1oc2c(CN3CCN(C)CC3)c(O)ccc2c(=O)c1-c1ccc(Br)cc1 2.61%
CC1(C(=O)NS(=O)(=O)Cc2cccc(Cl)c2)CCN1C(=O)Cc1ccc(Cl)cc1Cl (configuration not stated) -21.1%
CC(=O)c1nn(-c2ccccc2)c(=Nc2ccccc2)cc1C -11%
CC1(C(=O)NCc2ccccc2)CSCC(=O)N1CCCN1CCOCC1 (configuration not stated) 16.7%
COc1ccc(C(C)(NC(C)=O)c2nc(-c3ccc(S(C)(=O)=O)cc3)cs2)cc1 (configuration not stated) -7.6%
C=CCc1cc(C)ccc1OCCCn1ccnc1 -24.1%
CCCCn1nnnc1C(c1cc2ccccc2o1)N(C)Cc1ccc(Cl)c(Cl)c1 (configuration not stated) 1.13%

Activity change, active:
CC1CCc2[nH]c3ccc(C(=O)N(C)CC(=O)Nc4cccc(F)c4)cc3c2C1 (configuration not stated) -74.7%
COC(=O)CNS(=O)(=O)c1ccc(Cc2ccc(S(=O)(=O)NCC(=O)OC)cc2)cc1 -100%
O=C(Cc1ccc(S(=O)(=O)N2CCOCC2)s1)Nc1ccc(Br)c(C(F)(F)F)c1 -61%
CCCCOc1ccc(CSC(=N)N)cc1[N+](=O)[O-] -102%
COc1cccc(-c2nn(-c3ccccc3)cc2/C=C(\C#N)C(=O)NCCCn2ccnc2)c1 -84%
CC(=NNC(=S)N1CCCCCC1)c1ccccn1 -106%
COc1ccc(-c2csc(Nc3ccc(O)cc3)n2)cc1 -79.3%
Cc1cccc(OCC(O)CN2CCN(CCN3C(=O)c4cccc5cccc(c45)C3=O)CC2)c1C (configuration not stated) -52.3%
S=C(NCC1CCCO1)N1CCN(c2ccc(Cl)c(Cl)c2)CC1 (configuration not stated) -64.9%
COc1ccc(C(=O)C2CCCN(Cc3cccn3-c3ccccn3)C2)c(C)c1 (configuration not stated) -99.7%
COc1cc([N+](=O)[O-])cc([N+](=O)[O-])c1NC(=O)N1CCOCC1 -92.7%
CC(Oc1cccc(NC(=O)c2cccs2)c1)C(=O)c1ccccc1 (configuration not stated) -60.1%
Cc1ccc(C)c(NC(=S)NNC(=S)Nc2ccc(C(C)C)cc2)c1 -52.5%
Cc1ccc(Nc2nc(CSc3nnc(-c4ccncc4)n3-c3ccccc3C)cs2)cc1 -74.1%
O=C(CNC(=O)c1cc(S(=O)(=O)N2CCOCC2)ccc1N1CCCC1)Nc1ccc(F)c(F)c1 -54%
COc1ccc(/C=C/C(=O)c2ccc(OC)cc2O)cc1 -98.1%
COc1ccc2c(c1)c(=Cc1ccc(N(C)C)cc1)c1cc(-c3ccccc3)[n+](C)n12 -118%
Cc1cccc(NC(=O)c2nc(S(=O)(=O)Cc3ccccc3)ncc2Cl)c1 -103%
CCn1nc(C)c(NC(=O)/C=C/c2ccc(OC)c(COc3ccc(Br)cc3)c2)c1C -50.3%
O=[N+]([O-])c1ccc(O)c(/C=N/Nc2ccccc2[N+](=O)[O-])c1 -51.4%
